# Results as given in PubChem BioAssay AID1508635 (National Center for Advancing Translational Sciences (NCATS), 2021).
# Inconclusive results are not listed. The source made the active and inactive calls. The call rests on the fitted dose curve; in most records, active means well fitted inhibition curve with a large enough effect; inconclusive means small, poorly fitted or top-dose-only effect; inactive means no such curve, though single readings can be large or run the other way. Numbered stars: 1 amine (or outer) side, 2 acyl side, 3 side chain; on linkers, the order of the positions; unused ones are H or OH. Square brackets hold non-standard residues; d marks the D form. Peptide text beside a SMILES is read from it. X1 = O=C([C@@H](CC(O)CCl)O[*:1])[*:2]; aIle = CC[C@@H](C)[C@H](N)C(=O)O; NMeV = CN[C@H](C(=O)O)C(C)C; NMeA = CN[C@@H](C)C(=O)O; βAla = NCCC(=O)O
# Tested on: zebrafish Abcb4 (ABCB1 homolog)
# Test: qHTS for characterization and localization of zebrafish homologs of the human ABCB1 multidrug transporter: ABCB4 transfected cells
# Conditions: CellTiter-Glo viability luminescence, 72 h; series mostly up to 15.2 µM; activity change, negative = inhibition: at the top concentration
# From the text: The zebrafish has emerged as a potential model to study the blood-brain barrier (BBB) given its similarities with mammalian systems. However, little information has been available with regard to homologous ATP-binding cassette transporters expressed at the zebrafish BBB. Two transporters that are highly expressed at the human BBB are P-glycoprotein (P-gp, encoded by the ABCB1 gene) and ABCG2 (encoded by the ABCG2 gene). In this study, we focus on characterization of P-gp homologs in the zebrafish, which has two genes that are homologous to human ABCB1 - abcb4 and abcb5. We generated stably-transfected cell lines to determine their substrate specificities. […] Zebrafish abcb4 also colocalized with claudin 5 expression in brain endothelial cells.
# A high-throughput screen was performed as previously described on empty vector transfected cells, P-gp-overexpressing MDR-19 cells and cells transfected with full-length zebrafish abcb4 (ZF Abcb4) or abcb5 (ZF Abcb5). Briefly, cells were plated into 1536-well plates at a density of 500 cells/well in 5 uL media. P-gp substrate compounds (approximately 90) selected from our previous study were then added at varying concentrations using a 1536-head pin tool (Kalypsis, San Diego, CA) and plates were incubated at 37C in 5% CO2 for 72 h. CellTiter-Glo reagent (Promega) was dispensed into the wells, incubated for 5 min and luminescence was read on a ViewLux instrument (Perkin-Elmer).
# Cytotoxic compounds were defined as those that yielded a curve class of -1.1, -1.2, -2.1, -2.2, -2.3, or -2.4, a maximum response of >50% and an AC50 of < 10 uM. All compounds from screening analysis were tested in Vector (empty vector control), MDR-19 (P-gp overexpressing), zebrafish abcb4 (ZF Abcb4) and abcb5 (ZF Abcb5) expression cell lines.
# 1. Tobie D Lee, Olivia W Lee, Kyle R Brimacombe, Lu Chen, Rajarshi Guha, Sabrina Lusvarghi, Bethilehem G Tebase, Carleen Klumpp-Thomas, Robert W Robey, Suresh V Ambudkar, Min Shen, Michael M Gottesman, Matthew D Hall. A High-Throughput Screen of a Library of Therapeutics Identifies Cytotoxic Substrates of P-glycoprotein. […]
Compound,Potency,"activity change, negative = inhibition"
C[C@@H]1[C@@H](CC(C[C@H]2O[C@@H]3O[C@]4(C)CC[C@@H]5[C@H](C)CC[C@@H]([C@H]2C)[C@@]35OO4)C[S+](=O)([O-])c2ccc(COC(=O)N(C)C)cc2)O[C@@H]2O[C@]3(C)CC[C@H]4[C@H](C)CC[C@@H]1[C@@]24OO3 (stereo partly drawn),2.35 µM (active),
C=CCON=C(C[C@H]1O[C@@H]2O[C@]3(C)CC[C@@H]4[C@H](C)CC[C@@H]([C@H]1C)[C@@]24OO3)[C@H]1O[C@@H]2O[C@]3(C)CC[C@H]4[C@H](C)CC[C@@H]([C@@H]1C)[C@@]24OO3,1.87 µM (active),
CC[C@@H](C)[C@@H]1NC(=O)[C@@H]2CCCN2C(=O)[C@@H](CC(O)CCl)OC(=O)CCNC(=O)[C@H](C)N(C)C(=O)[C@H](C(C)C)N(C)C1=O (stereo partly drawn) (cyclo([NMeA][βAla][X1]P[aIle][NMeV])),,-14.4% (inactive)
